Growth data for 7 molecules are collected here from PubChem BioAssay (NCI).

This is part of a sample that, as a whole, favours compounds with a hit. Of some 83,000 tested, about 20% had one in any assay.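 Assay: single dose, 48 h. Readout: percent growth (0 = no net growth; negative = cell death). Active: <10.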 A number with no mark means an inactive call. The source made the active and inactive calls.

Some test systems named below: HCT-15 colon; HT29 colon; SNB-75 CNS; SNB-19 CNS; U251 CNS; PC-3 prostate; SK-MEL-5 melanoma; UACC-62 melanoma; LOX IMVI melanoma; SK-MEL-28 melanoma; SK-MEL-2 melanoma; EKVX NSCLC; SN12C renal; UO-31 renal; TK-10 renal; ACHN renal; CAKI-1 renal; A498 renal; CCRF-CEM leukemia; MOLT-4 leukemia.
Test in all cases: NCI-60 one-dose screen, 48 h (100 = growth as untreated, 0 = no growth, -100 = all killed)
Common to all, as to settings: 10 µM unless noted

In the case of `COc1cc2c3c(c1O)-c1ccccc1[C@@H]1OC(=O)N(CC2)[C@H]31`, the growth in the test on HCT-15 colon was 100%; in the test with HT29 colon, 106%; in the test on SNB-75 CNS, 90.5%; in the test with SNB-19 CNS, 104%; with U251 CNS, 94.8%; with PC-3 prostate, 70.7%. Moreover, the growth with SK-MEL-5 melanoma is 96.1%; in the test on UACC-62 melanoma it was 90.1%; in the test on LOX IMVI melanoma, 99.1%; in the test with SK-MEL-28 melanoma, 118%; with SK-MEL-2 melanoma it was 97.6%; with EKVX NSCLC, 104%. The growth was 101% in the test on SN12C renal; 88.5% with UO-31 renal; 104% with TK-10 renal; 106% in the test on ACHN renal; 95.4% in the test with CAKI-1 renal; 92.9% in the test on A498 renal. Also, the growth was 74.1% in the test on CCRF-CEM leukemia and 96.8% with MOLT-4 leukemia.
Consider `COC(=O)c1c2c(n3ccc(C)cc13)C(=O)c1ccccc1C2=O`, for which the growth was 53.6% in the test on HCT-15 colon; 61.5% with HT29 colon; 109% with SNB-75 CNS; 78.3% in the test on SNB-19 CNS; 77.3% in the test on U251 CNS; 48.9% in the test with PC-3 prostate. Also, the growth was 28.5% with SK-MEL-5 melanoma; 78.3% with UACC-62 melanoma; 58.3% in the test with LOX IMVI melanoma; 99.4% in the test with SK-MEL-28 melanoma; 71.6% in the test with SK-MEL-2 melanoma; 76.3% in the test on EKVX NSCLC. The growth is 75.9% in the test on SN12C renal; 41% in the test with UO-31 renal; 85.8% with TK-10 renal; 56.3% in the test on ACHN renal; 59.2% in the test with CAKI-1 renal; 78.3% in the test with A498 renal. The growth with CCRF-CEM leukemia was 46.8%; in the test on MOLT-4 leukemia it was 51.4%.
With `COc1ccc(Nc2ncccc2NC(=O)c2cn(Cc3cccc(Oc4ccccc4)c3)nn2)cc1OC`, the growth with HCT-15 colon is 67.7%; in the test on HT29 colon, 81.1%; with SNB-75 CNS it was 76.2%; with SNB-19 CNS, 79.2%; in the test with U251 CNS, 74.5%; in the test on PC-3 prostate, 67.3%. Moreover, the growth in the test on SK-MEL-5 melanoma was 45.1%; with UACC-62 melanoma it was 57.5%; in the test on LOX IMVI melanoma, 67%; with SK-MEL-28 melanoma, 83.4%; in the test with SK-MEL-2 melanoma, 95.1%; with EKVX NSCLC, 68%. The growth in the test with SN12C renal was 81.1%; with UO-31 renal it was 54.4%; in the test with TK-10 renal it was 96.5%; in the test with ACHN renal it was 93.9%; in the test with CAKI-1 renal, 82%; with A498 renal, 69.6%. In addition, the growth is 74.7% with CCRF-CEM leukemia and 48.1% with MOLT-4 leukemia.
With `N=C(N)c1ccc(-c2ccc(-c3ccc(Cl)cc3)o2)o1`, the growth is -78.1% (active) in the test with HCT-15 colon; -58.3% (active) in the test with HT29 colon; 69.8% with SNB-75 CNS; -68.3% (active) with SNB-19 CNS; -95.5% (active) in the test with U251 CNS; 43.9% in the test with PC-3 prostate. Further, the growth in the test with SK-MEL-5 melanoma was 76%; in the test on UACC-62 melanoma, -67.4% (active); in the test with LOX IMVI melanoma it was -73% (active); in the test on SK-MEL-28 melanoma, 96.9%; in the test with SK-MEL-2 melanoma, 82.1%; with EKVX NSCLC, 68.3%. For the same molecule, the growth in the test with SN12C renal is -58.9% (active); in the test on UO-31 renal, 46%; in the test on TK-10 renal it was 72.1%; in the test on ACHN renal it was 28.3%; in the test with CAKI-1 renal, 54.2%; in the test on A498 renal, 61.3%. In addition, the growth in the test with CCRF-CEM leukemia is -20.3% (active); with MOLT-4 leukemia, -28.9% (active).
On to `COc1ccc2nc3ccccc3c(NCc3ccc(F)cc3)c2c1`, for which the growth in the test with HCT-15 colon is 4.11% (active); with HT29 colon, 0.209% (active); in the test on SNB-75 CNS, 23.8%; in the test on SNB-19 CNS, 17.7%; with U251 CNS it was 22.1%; in the test on PC-3 prostate it was 17.1%. Moreover, the growth was -6.56% (active) in the test with SK-MEL-5 melanoma; 39.1% with UACC-62 melanoma; -66.7% (active) in the test with LOX IMVI melanoma; 35.3% in the test with SK-MEL-28 melanoma; 35% in the test on SK-MEL-2 melanoma; 22.4% with EKVX NSCLC. Also, the growth is 17% with SN12C renal; -8.18% (active) with UO-31 renal; 37.8% in the test with TK-10 renal; 5.65% (active) with ACHN renal; 7.16% (active) in the test with CAKI-1 renal; -8.16% (active) with A498 renal. For the same molecule, the growth in the test on CCRF-CEM leukemia was 18.4%; in the test with MOLT-4 leukemia, 0.544% (active).
Consider `Cc1ccc(Nc2nc(-c3ccc(F)cc3)c(C#N)c(=O)n2C)cc1`, for which the growth in the test on HCT-15 colon is 55%; in the test on HT29 colon, 78.2%; in the test with SNB-75 CNS, 30%; with SNB-19 CNS it was 56.2%; in the test with U251 CNS, 68.2%; in the test on PC-3 prostate it was 67.9%. The growth in the test with SK-MEL-5 melanoma was 77.2%; in the test with UACC-62 melanoma it was 51.8%; in the test with LOX IMVI melanoma, 74.3%; in the test with SK-MEL-28 melanoma, 74.1%; in the test with SK-MEL-2 melanoma it was 70.8%; in the test with EKVX NSCLC it was 54.6%. Further, the growth in the test with SN12C renal was 62.9%; in the test with UO-31 renal, 44.8%; in the test on TK-10 renal, 55.4%; in the test with ACHN renal, 63%; with CAKI-1 renal, 59.3%; with A498 renal, 42.7%. The values for the growth in the test on CCRF-CEM leukemia and in the test on MOLT-4 leukemia were 98.8% and 81.5%, respectively.
Regarding `COc1cc2c(cc1O)[C@@]1(C)[C@H](c3ccccc3Br)OC(=O)N1CC2`, the growth with HCT-15 colon was 94.9%; in the test on HT29 colon it was 96.7%; with SNB-75 CNS, 102%; in the test on SNB-19 CNS, 95.2%; in the test with U251 CNS it was 89.3%; in the test on PC-3 prostate, 71.3%. For the same molecule, the growth is 68% in the test with SK-MEL-5 melanoma; 72.1% in the test with UACC-62 melanoma; 90.6% in the test on LOX IMVI melanoma; 99.1% in the test with SK-MEL-28 melanoma; 89.8% with SK-MEL-2 melanoma; 82% in the test on EKVX NSCLC. The growth in the test with SN12C renal was 87.6%; in the test on UO-31 renal it was 85.3%; in the test on TK-10 renal it was 91.9%; with ACHN renal it was 83.2%; with CAKI-1 renal, 92.5%; in the test with A498 renal, 89.6%. Further, the values for the growth in the test with CCRF-CEM leukemia and in the test on MOLT-4 leukemia were 83% and 90.8%, respectively.
